Screening data as filed in PubChem.
This is a sample that favours compounds with a hit; in the whole collection about 6.2% have one here.
HCMV inh: qHTS Assay for inhibitors of the human cytomegalovirus (HCMV). activity change, negative = inhibition, % at 57.5 µM. 410,000 compounds, 4.5% hits. HFF cells, HCMV-luciferase reporter, 72 h; active compounds read low; in the data active = activity change below about -60%; inconclusive = no clear call, values can overlap the other calls; inactive = above about -39%
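Inhibition of viral replication was scored as loss of reporter luminescence in HFFs infected with HCMV-luciferase (MOI 1 PFU/cell) for 72 h; compounds tested at 2 doses, normalized to buffer and Salinomycin controls.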
FMDV antiviral: High Throughput Screening for Foot and Mouth Disease Virus Antivirals. FMDV antiviral cell-based qHTS. Potency, µM (doses to about 57.9 µM), most hits filed as inhibitors. 410,000 compounds, 1.2% hits. AID 1159524, 2015; calls by dose curve; tested in HEK293T cells; note: read-out not given here; nearly all actives have a fitted effect of over 45% in size
LASV entry inh: qHTS for Inhibitors of binding or entry into cells for Lassa Virus. Potency, µM (doses to about 37.9 µM), most hits filed as inhibitors. AID 540256, 2011. 300,000 compounds, 1.2% hits. Lassa virus pseudotype entry inhibition, cell reporter; calls by dose curve; tested in HEK293 cells; note: nearly all actives have a fitted effect of over 50% in size
MARV entry inh: qHTS for inhibitors of binding or entry into cells for Marburg Virus. Marburg virus pseudotyped entry inhibition, cell reporter. Potency, µM (top dose mostly 37.8 µM), most hits filed as inhibitors. 300,000 compounds, 1.8% hits; calls by dose curve; tested in HEK293 cells
Numbers stand for hits.

`Cc1ccc(C)c(-n2cc(CNCCCn3cccn3)c(-c3ccccc3)n2)c1` gave HCMV inh -65, FMDV antiviral inactive, LASV entry inh inconclusive and MARV entry inh 10µM.
Screening CC1=Nc2cc(C(=O)O)ccc2Sc2ccc(C)cc21 returned HCMV inh inactive, FMDV antiviral inactive, LASV entry inh inactive and MARV entry inh inactive.
`c1ccc(-c2nc(-c3ccco3)cs2)nc1` gave HCMV inh inactive, FMDV antiviral inactive, LASV entry inh inactive and MARV entry inh inconclusive.
Screening O=C(COC(=O)COc1ccc2ccccc2c1)Nc1cc(C(F)(F)F)ccc1N1CCOCC1 returned HCMV inh inactive, FMDV antiviral inactive, LASV entry inh inactive and MARV entry inh inactive.
CC(NS(=O)(=O)c1cccc(Cl)c1)C(=O)Nc1ccc(-c2nc3ccccc3s2)cc1 (stereo not given) was read as HCMV inh inactive, FMDV antiviral inconclusive, LASV entry inh inactive and MARV entry inh inconclusive.
`O=C1NC(=O)C(=Cc2cc3c(cc2[N+](=O)[O-])OCO3)C(=O)N1` gave HCMV inh -63.4, FMDV antiviral inactive, LASV entry inh inactive and MARV entry inh inactive.
Screening CCCCOC(=O)c1ccc(NC(=O)c2ccc3c(c2)CCN3S(C)(=O)=O)cc1 returned HCMV inh inactive, FMDV antiviral 35.5µM, LASV entry inh inactive and MARV entry inh inconclusive.
Screening Cc1cc(C)nc(N2CCC(C(=O)N3CCN(c4cc(Cl)ccc4C)CC3)CC2)n1 returned HCMV inh inactive, FMDV antiviral 28µM, LASV entry inh inactive and MARV entry inh inconclusive.
`CC(Sc1nc2c([nH]c3ccccc32)c(=O)n1-c1ccccc1)c1ccccc1` (stereo not given) gave HCMV inh -83, FMDV antiviral inactive and LASV entry inh inconclusive.
O=C1Nc2ccccc2C(=O)N2[C@H](c3ccccc3)[C@@H]3C(=O)N(Cc4ccccc4)C(=O)[C@@H]3[C@H]12 was read as HCMV inh inactive and FMDV antiviral inactive.
Screening O=C(NNC1OC(CO)C(O)C(O)C1O)c1cccnc1 (stereo not given) returned HCMV inh -62, FMDV antiviral inactive, LASV entry inh inactive and MARV entry inh inactive.
Screening O/N=C/c1ccc2ccccc2n1 returned HCMV inh inactive, FMDV antiviral inactive, LASV entry inh inactive and MARV entry inh inconclusive.
Screening N#CC(C#N)=C1C=CC=CN1/C(=C\c1ccco1)C(=O)c1ccc(-c2ccccc2)cc1 returned HCMV inh -101.4, FMDV antiviral 14.1µM, LASV entry inh inconclusive and MARV entry inh 15.8µM.
O=C(Nc1cc([N+](=O)[O-])ccc1Cl)C(Sc1ccccc1)c1ccccc1 (stereo not given) was read as HCMV inh inconclusive, FMDV antiviral inconclusive, LASV entry inh inactive and MARV entry inh inconclusive.
`O=C(NN=Cc1cc(Cl)ccc1[N+](=O)[O-])c1cccc2ccccc12` gave HCMV inh inactive, FMDV antiviral inactive, LASV entry inh inactive and MARV entry inh inactive.
For CCNC(=O)c1cc2c(c(-c3cccc(-c4cccc(C(=O)N(C)C)c4)c3)n1)[C@@H](CCO)N(S(=O)C(C)(C)C)C2 (stereo not given in full) the results were HCMV inh inactive and FMDV antiviral inactive.
Screening CCN(CC)C(=O)c1cccc(NC(=O)c2ccc3c(=O)n4c(nc3c2)CCC4)c1 returned HCMV inh inactive, FMDV antiviral inactive, LASV entry inh inactive and MARV entry inh inactive.
COc1cccc(C(=O)CSc2nnnn2C2CCCCC2)c1 was read as HCMV inh inactive, FMDV antiviral inactive, LASV entry inh inconclusive and MARV entry inh inactive.
Cc1ccc(C(=O)Oc2csc(=S)n2C(=O)c2ccc(C)cc2)cc1 was read as HCMV inh -62, LASV entry inh inactive and MARV entry inh inactive.
Cc1ccc2c(c1)C(C)(c1ccccc1)CC(C)(C)N2C(=O)c1ccc(F)cc1 (stereo not given) was read as HCMV inh inconclusive, FMDV antiviral inconclusive and LASV entry inh inactive.
For CCOC(=O)[C@]12Cc3cc(OC)ccc3[C@H]1N(Cc1ccccc1)C(=O)c1cc(OC)ccc12 the results were HCMV inh inactive and FMDV antiviral inactive.
For Cc1cc(C)c2nc(C)cc(Nc3ccc(C(=O)N(C)C)cc3)c2c1 the results were FMDV antiviral inactive.
For COc1ccc(N2CCN(C(=O)COC(=O)CNC(=O)c3ccc(Cl)cc3Cl)CC2)cc1 the results were HCMV inh inactive, FMDV antiviral inactive, LASV entry inh inactive and MARV entry inh inactive.
For CCOC(=O)c1c(C)n(C)c2cc(CN(C)C)c(O)c(S(=O)(=O)c3ccccc3)c12 the results were HCMV inh -69, FMDV antiviral inactive, LASV entry inh inactive and MARV entry inh inactive.
`Cc1cccc(N(CC(=O)N2CCN(C)CC2)S(=O)(=O)c2ccccc2)c1` gave HCMV inh inactive, FMDV antiviral inactive, LASV entry inh inconclusive and MARV entry inh inactive.
For COc1cc(C(=O)N/N=C/c2sccc2C)cc(OC)c1OC the results were HCMV inh -87, FMDV antiviral inactive, LASV entry inh inconclusive and MARV entry inh inconclusive.
Screening CCOC(=O)c1c(C)n(C)c2ccc(O)c(CN3CCN(C)CC3)c12 returned HCMV inh inactive, LASV entry inh inactive and MARV entry inh inactive.
COc1ccc2oc(C(=O)Nc3nc4ccc(S(C)(=O)=O)cc4s3)c(C)c2c1 was read as HCMV inh -60.1, FMDV antiviral inconclusive, LASV entry inh inactive and MARV entry inh inactive.
For COc1ccc(C(=O)CN2C(=O)NC3(CCCCCC3)C2=O)c(OC)c1 the results were HCMV inh inactive, FMDV antiviral inactive, LASV entry inh inactive and MARV entry inh inconclusive.
Screening O=S(=O)(NCC1CC1)c1cc(Cl)cc(Cl)c1 returned HCMV inh -65, FMDV antiviral inactive, LASV entry inh inactive and MARV entry inh inactive.
CC(C)(C)NC(=O)C(=O)NNC(=O)c1ccc(C(C)(C)C)cc1 was read as HCMV inh inactive, FMDV antiviral inconclusive, LASV entry inh inactive and MARV entry inh inactive.
`O=C(c1cccs1)c1no[n+]([O-])c1C(=O)c1cccs1` gave FMDV antiviral 16µM, LASV entry inh inactive and MARV entry inh inactive.
`CN(C)C(=S)SSC(=S)N(C)C` gave HCMV inh -98.5 and FMDV antiviral inactive.
Screening CC1(C(=O)Nc2ccc3c(c2)OCO3)CCN1C(=O)C1(c2ccc(Cl)cc2)CC1 (stereo not given) returned HCMV inh inactive and FMDV antiviral inactive.
`Cc1oc(-c2cccc(Cl)c2)nc1CN1CCC(C(=O)NC(C)c2ccccc2)CC1` (stereo not given) gave HCMV inh inactive, FMDV antiviral 35µM, LASV entry inh inactive and MARV entry inh inactive.
For CCc1ccccc1NC(=S)N1CCN(c2ccccn2)CC1 the results were HCMV inh -102, FMDV antiviral inconclusive, LASV entry inh inconclusive and MARV entry inh inactive.
For Cc1nc2cccnc2n1-c1cccc(C(=O)NCc2cccc(Cl)c2)c1 the results were HCMV inh active, FMDV antiviral inconclusive and LASV entry inh inactive.
For Cc1onc(-c2ccccc2)c1-c1ccnn1C(=O)NC(C)C the results were HCMV inh inactive, FMDV antiviral inactive, LASV entry inh inconclusive and MARV entry inh inactive.
